Gli-Sufu block – Gli-Sufu pathway antagonists, primary screen, luciferase luminescence, Sufu-KO-LIGHT cells, uHTS; Sufu-KO-LIGHT fibroblasts, Gli luciferase reporter luminescence; inhibition, % at 5 µM; 0.74% of 340,000 active; AID 588413, 2011;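 active means inhibition above about 55%, limit read from the data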;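 further: 0% = DMSO-treated cells and 100% = wells with medium but no cells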
CSC inhib – cancer stem cell viability inhibitors, primary screen, luminescence | cancer stem cell-like cells viability | inhibition, % at 7.5 µM | 1.1% of 300,000 active | AID 2717, 2010; in the data active means inhibition above about 75%; tested in HMLE shEcad cells
Beta cell apopt – inhibitors of cytokine-induced beta cell apoptosis, primary screen, luminescence; INS-1E cytokine-induced death, ATP luminescence, 48 h; percent of positive-control rescue, neutral wells zero; protection from apoptosis, % (concentration not given with the values); 0.8% of 300,000 active; AID 435005, 2010;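 active means Every replicate reaches about 75%, or at least half do and their mean reaches it too, limit read from the data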;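 further: 0% = cytokine-treated negative control wells and 100% = positive control rescue; higher means more ATP so stronger rescue from cytokine killing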
Mdm2-MdmX inh – inhibitors of human Mdm2-MdmX association, primary screen, cell-based, luminescence, split luciferase, SaOS-2, uHTS | Protein Mdm4 (Homo sapiens) + E3 ubiquitin-protein ligase Mdm2 (Homo sapiens), … | SaOS-2 split-luciferase Mdm2/MdmX complementation | inhibition, % at 8 µM | 3% of 330,000 active | AID 485346, 2010;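 active means inhibition of at least 50% at 8 µM in the primary screen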
Target sequence (O15151 whole entry, looked up): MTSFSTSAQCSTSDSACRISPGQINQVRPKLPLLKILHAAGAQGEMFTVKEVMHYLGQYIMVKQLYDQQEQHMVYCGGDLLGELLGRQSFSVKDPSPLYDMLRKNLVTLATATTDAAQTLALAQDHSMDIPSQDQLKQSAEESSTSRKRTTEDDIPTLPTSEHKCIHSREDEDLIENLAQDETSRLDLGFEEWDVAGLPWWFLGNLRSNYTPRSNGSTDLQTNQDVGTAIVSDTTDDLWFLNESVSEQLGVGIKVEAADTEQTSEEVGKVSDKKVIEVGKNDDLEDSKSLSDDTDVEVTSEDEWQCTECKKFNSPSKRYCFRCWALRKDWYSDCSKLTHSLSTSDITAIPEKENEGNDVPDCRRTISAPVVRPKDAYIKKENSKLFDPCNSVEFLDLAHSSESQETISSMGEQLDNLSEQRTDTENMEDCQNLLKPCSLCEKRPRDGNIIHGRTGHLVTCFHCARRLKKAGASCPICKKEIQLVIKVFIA
Target sequence (Q00987 whole entry, looked up): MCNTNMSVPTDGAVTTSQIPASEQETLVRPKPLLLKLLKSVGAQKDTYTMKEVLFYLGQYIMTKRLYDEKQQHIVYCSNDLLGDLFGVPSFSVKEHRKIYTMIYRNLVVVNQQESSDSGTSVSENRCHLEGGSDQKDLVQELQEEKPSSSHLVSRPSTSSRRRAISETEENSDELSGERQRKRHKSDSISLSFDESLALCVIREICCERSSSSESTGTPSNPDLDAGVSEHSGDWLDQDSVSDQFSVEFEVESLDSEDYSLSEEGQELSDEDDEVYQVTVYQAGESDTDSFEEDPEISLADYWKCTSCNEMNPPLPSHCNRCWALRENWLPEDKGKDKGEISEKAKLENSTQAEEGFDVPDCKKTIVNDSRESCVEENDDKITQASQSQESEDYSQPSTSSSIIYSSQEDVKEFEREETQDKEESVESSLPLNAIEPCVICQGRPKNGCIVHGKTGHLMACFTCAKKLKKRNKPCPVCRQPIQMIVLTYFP
PAX8 inh HTS – inhibitors of PAX8-driven TPO luciferase reporter, primary screen, RMG-I cells, single concentration; SteadyGlo, 24 h; inhibition, % at 12.6 µM; 1.2% of 360,000 active; AID 652154, 2013;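 active means mean replicate inhibition at least 60% with every replicate also reaching 60%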;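 further: luciferase light reporting Pax8 driven TPO promoter activity; plate controls were median of neutral control wells for no effect and mitoxantrone controls for full effect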
Shn3 3UTR inh – reduction of Shn3 3'UTR firefly luciferase signal, primary screen, Schnurri-3 inhibitor project, cell-based, Clone20 osteoblasts, set 2; Clone20 osteoblast Shn3 3'UTR firefly luciferase, 24 h; inhibition, % at 12.5 µM; 0.52% of 360,000 active; AID 588674, 2011;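 active means mean inhibition of at least 75% with every replicate also reaching 75%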;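 further: 0% = median of neutral control wells and 100% = pilot-screen positive control compound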
Mdm2-MdmX conf – Mdm2-MdmX complex disruptors, retested hits, confirmation, luminescence, single concentration; shares compounds with Mdm2-MdmX inh; Mdm2-MdmX binding, luminescent assay; inhibition, % at 8 µM; 55% of 10,000 active; in the data active means inhibition above about 40%
Full FLuc ctr – full-length luciferase signal inhibition, confirmation, counter-screen for Mdm2/MdmX interaction inhibitor project, cell-based, single concentration, SaOS-2 | shares compounds with Mdm2-MdmX inh | SaOS-2 full-length luciferase counterscreen, luminescence | inhibition, % at 8 µM | 77% of 6,200 active | AID 504607, 2011;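 active means mean inhibition at 8 µM reaching about 37%, which flags the compound as non-specific, limit read from the data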;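 further: p53-null SaOS-2 cells with luciferase driven by a doxycycline-inducible promoter; compound on cells about two nights before reading with doxycycline added after day one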
* marks the source's active call; other numbers are inactive results; . = not tested or not shown. Most compounds without a hit are left out; they make up all but 4% or so of the library.

SMILES	Gli-Sufu block	CSC inhib	Beta cell apopt	Mdm2-MdmX inh	PAX8 inh HTS	Shn3 3UTR inh	Mdm2-MdmX conf	Full FLuc ctr
COc1ccc(N=C2S/C(=C\c3ccc(Cl)c([N+](=O)[O-])c3)C(=O)N2CCN(C)C)cc1	-1	105*	0	100*	6	47	67*	14
COc1ccc(-c2cc(=O)n(-c3ccc([N+](=O)[O-])cc3)[nH]2)cc1	-10	126*	5	55*	-3	-8	13	.
CC(C)C[C@H]1COCn2nncc2CC[C@H](Cc2ccccc2)C(=O)N1	.	.	.	.	0	.	.	.
CCN(CC)c1ccc2c(cc1=O)[C@@H](NC)CCc1cc(OC)c(OC)c(OC)c1-2	41	56	39	69*	98*	33	61*	90*
Cc1ccn2c(NC3CCCCC3)c(-c3cccc(SC4CCCCC4)c3)nc2c1	4	100*	7	91*	3	25	0	.
O=C(c1ccc(F)cc1)N1CC(=O)N2[C@H](C1)[C@@H](c1ccc(C#Cc3ccc(F)cc3)cc1)[C@@H]2CO	.	.	.	.	9	.	.	.
O=C(COC(=O)c1ccc(N2CCOCC2)c([N+](=O)[O-])c1)Nc1ccc2c(c1)OCO2	-5	-7	1	6	13	-29	.	.
Cc1cccc(C(=O)N2CCCC(Nc3ccc(C)c(C)c3)C2)n1 (stereo unspecified)	-1	-15	-1	0	4	-1	.	.
CC[n+]1c(/C=C/c2c[nH]c3ccccc23)ccc2cc(C)ccc21	90*	.	.	72*	76*	.	56*	73*
C[C@H]1CN([C@@H](C)CO)C(=O)Cc2cc(NS(=O)(=O)c3ccc(F)cc3)ccc2O[C@H]1CN(C)S(=O)(=O)c1cn(C)cn1	.	.	.	.	-40	.	.	.
CC(C)(C)c1cc(Cl)c(O)c(NC(=S)NC(=O)c2cccnc2)c1	4	26	24	57*	23	34	53*	35
CC(=O)c1cccc(NC(=O)Nc2cccnc2)c1	2	6	-3	54*	.	13	50*	28
CN1C(=O)c2cc(NC(=O)c3cccc(F)c3)ccc2OC[C@H]2O[C@@H](CC(=O)N3CCc4ccccc4C3)CC[C@H]21	.	.	.	.	23	.	.	.
C[C@H]1CN([C@@H](C)CO)C(=O)c2cccc(NC(=O)C3CC3)c2O[C@H]1CN(C)CC1CC1	.	.	.	.	12	.	.	.
COc1cc(SC)ccc1C(=O)Nc1nc2ccccc2[nH]1	93*	-5	106*	100*	114*	96*	99*	2
COc1cc(-c2nnc(NC(=O)CCS(=O)(=O)c3ccc(F)cc3)o2)cc(OC)c1OC	6	7	.	72*	-7	-25	69*	48*
COCc1cn(CC[C@@H]2CC[C@H](NC(=O)c3ccncc3)[C@@H](CO)O2)nn1	.	.	.	.	0	.	.	.
C[C@H](CO)N1C[C@H](C)[C@H](CN(C)S(=O)(=O)c2ccc(F)cc2)Oc2ncc(-c3ccncc3)cc2C1=O	.	.	.	.	17	.	.	.
CCN(CC)CCN1C(=O)c2ccccc2NC1c1cc(OC)c(OC)c(OC)c1 (stereo unspecified)	5	-6	-7	-1	.	13	.	.
O=C(OCc1ccc(Br)cc1)c1ccncc1	0	-3	-7	-1	-6	10	.	.
CO[C@H]1CN(C)C(=O)c2cc(NC(=O)Nc3ccc(Cl)cc3)ccc2OC[C@@H](C)N(C)C[C@@H]1C	.	.	.	.	27	.	.	.
COc1ccc(-c2csc(NC(=O)CSc3nc4ccccc4c(=O)[nH]3)n2)cc1	-3	.	-2	51*	-17	-2	-9	.
O=C(NCc1cccc(OC(F)(F)F)c1)c1cccc2c1C(=O)c1ccc(-c3ccc(F)cc3OCc3ccccc3)cc1S2(=O)=O	-1	.	3	-16	1	-38	.	.

Bioassay records from PubChem.
